SW480 rerep – induces DNA re-replication in SW480 colon adenocarcinoma cells. 340,000 tested, 1.8% active. Potency, µM (titrated, usually from 46.1 µM), most hits filed as activators. SW480 DNA re-replication, Hoechst DNA content imaging, 48 h; further: nearly all actives have a fitted effect of over 55% in size
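Image-based read-out: total Hoechst fluorescence of nuclei (405 nm excitation, 500-530 nm emission), with hits raising the fraction of high-intensity nuclei. SW480 colon cells incubated 48 hr with compounds at 37 C.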
KB-3-1 tox – KB-3-1 parental cell cytotoxicity | KB-3-1 viability, CellTiter-Glo ATP luminescence, 72 h | Potency, µM (highest dose often 46.1 µM), actives largely listed as cytotoxic | 400,000 tested, 1.4% active; further: nearly all actives have a fitted effect of over 60% in size
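Viability of parental KB-3-1 cells, measured by CellTiter-Glo luminescence, followed a 72 h incubation at 37 °C with pinned compounds in phenol-red-free DMEM containing 10% FBS.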
PINK1 modulator – changes PINK1 expression; Potency, µM (highest dose often 76.6 µM), most hits filed as activators; PINK1 immunofluorescence, high-content cytometry, 24 h; 410,000 tested, 0.2% active; AID 624263; active means well fitted activation curve with a large enough effect; inconclusive means small, poorly fitted or top-dose-only effect; cell line not stated here; further: nearly all actives have a fitted effect of over 65% in size
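Fluorescence from anti-PINK1 antibody, together with nuclear and cell stains, was scanned on a laser-scanning cytometer. Before staining, stable-line cells were incubated 24 hours with compounds at 5 concentrations; primary antibody 12 h at 10 degrees C.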
KB-V1 MDR tox – kills drug-selected multidrug resistant KB-V1 cells; KB-V1 MDR cells viability, CellTiter-Glo, 72 h; 400,000 tested, 3.4% active; Potency, µM (top dose mostly 46.1 µM), actives largely listed as cytotoxic; further: nearly all actives have a fitted effect of over 60% in size
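Potencies derive from concentration-effect curves fitted to normalized luminescence (CellTiter-Glo) of KB-V1 cells treated for 72 h at 37 degrees C in phenol-red-free DMEM containing 10% FBS.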
MCF10A rereplic – DNA re-replication induction in MCF 10a cells. Potency, µM (doses to about 46.1 µM), most hits filed as activators. MCF 10A DNA re-replication, Hoechst nuclear intensity, 48 h. 350,000 tested, 2.9% active; further: nearly all actives have a fitted effect of over 50% in size
Hits are given with their value; – = inactive; ? = inconclusive; · = no result given. Compounds with a hit are over-represented: about 6.7% of the library has one in this group of screens. Unless noted, the call rests on the fitted dose curve; in most records, active means well fitted curve in the direction sought with a large enough effect; inconclusive means small, poorly fitted or top-dose-only effect, or another doubt; inactive means no such curve, though single readings can be large; an effect the other way counts as inactive or inconclusive.

SMILES	SW480 rerep	KB-3-1 tox	PINK1 modulator	KB-V1 MDR tox	MCF10A rereplic
CCCCn1nc(C(=O)NC2CCCCCC2)c2ccccc2c1=O	–	·	–	·	–
O=C(N/N=C/c1ccc2c(c1)OCO2)c1cc(-c2ccco2)nc2ccccc12	14.6µM	?	–	?	?
COC1=C(Br)C(=O)c2ncccc2C1=O	2.9µM	?	–	?	5.2µM
C[C@@H]1CN([C@H](C)CO)C(=O)CCCn2cc(nn2)CO[C@H]1CN(C)C(=O)Nc1cccc(F)c1	·	–	–	–	·
COc1ccccc1C(=O)c1c(C)c(CCC#N)n2ccccc12	–	–	–	–	–
CCCCN1C(=O)/C(=C2/Sc3ccccc3N2C)S/C1=N\c1ncn[nH]1	14.6µM	?	–	?	–
COc1cccc(NC(=O)CN(C)C(=O)/C=C/c2ccc(S(=O)(=O)N3CCCCCC3)cc2)c1	·	–	–	?	·
Cc1nn2c(-c3cccc(NC(=O)CSc4nc5ccccc5o4)c3)nnc2c2ccccc12	–	–	–	?	10µM
O=C(NCCc1ccc(Cl)cc1)c1cccn1-c1nnc(N2CCCC2)s1	·	–	–	–	·
COc1cc(-c2ccc3ncnc(NCc4cccs4)c3c2)cc(OC)c1OC	·	–	·	–	·
CC(=O)Nc1ccc(C(=O)N2CCCC(c3cc(C(=O)NCc4ccccc4)no3)C2)cc1 (stereo not drawn)	·	–	–	–	·
CCOC(=O)c1ccc(Nc2nc(N3CCOCC3)nc(N3CCOCC3)n2)cc1	?	–	–	–	?
COc1ccc2cc(CN(C(=O)c3cc(C)nn3C)C3CC3)c(-c3ccc(Cl)cc3)nc2c1	·	·	–	·	·
Cc1ccc2nc(CS)[nH]c2c1	·	–	–	–	·
COc1ccc(CC(=O)N2CCc3cc(OC)c(OC)cc3C2COc2ccc(F)cc2)cc1OC (stereo not drawn)	·	–	–	–	·
O=C(COC(=O)CNC(=O)c1ccccc1Cl)Nc1cc(C(F)(F)F)ccc1Cl	–	–	–	–	14.6µM
Cc1ccsc1C(=O)N/N=C/c1ccc2c(c1)OCO2	–	?	–	18.4µM	–
O=c1[nH]cnc2c1[nH]c(=S)n2C1O[C@@H](CO)[C@H](O)[C@@H]1O (stereo partly drawn)	·	?	–	?	·
O=[N+]([O-])c1ccc(S(=O)(=O)CC2CSc3nc4ccccc4n32)cc1 (stereo not drawn)	?	1.84µM	–	2.59µM	–
O=C(Nc1c(Cl)cc2c(c1Cl)Cc1cc([N+](=O)[O-])ccc1-2)C(Cl)Cl	?	?	–	?	18.4µM
O=S(=O)(CCN1CCOCC1)c1ccc(Cl)cc1	–	–	–	–	–
Cc1cccc2nc(CSc3nc4ccccc4o3)cn12	–	?	–	16µM	–
Cc1cc(C)cc(NS(=O)(=O)c2ccc3c(c2)c(=O)n(C)c(=O)n3C)c1	–	8.2µM	–	?	–
CCOc1ccc(NS(=O)(=O)c2ccc(OCC(=O)N3CCCC3)cc2)cc1	–	–	·	–	–
Cc1[nH]c2ccccc2c(=O)c1C(=O)/C=C/c1ccccc1	?	?	–	14.6µM	11.6µM
SMILES	SW480 rerep	KB-3-1 tox	PINK1 modulator	KB-V1 MDR tox	MCF10A rereplic
Cc1nc(SCC(=O)Nc2ccc(C)c(Cl)c2)cc(-c2ccccc2)n1	·	·	–	·	·
c1ccc(Nc2nc(-c3ccccc3)c(-c3ccccc3)s2)cc1	·	·	–	·	·
COc1ccc(CNC(=O)CCCn2ccc3cc(S(=O)(=O)N4CCCC4)ccc32)cc1	7.3µM	?	–	?	21µM
COc1ccc(OCC(Cn2cnc3ccccc32)OC(C)=O)cc1 (stereo not drawn)	–	–	–	?	–
COC(=O)c1cn(C(=O)c2ccc(OC)c(OC)c2)c2ccccc12	–	–	–	–	–
O=[N+]([O-])c1ccc(O)c(/C=N/Nc2ccc(Cl)nn2)c1	?	?	–	–	0.73µM
COc1cccc(S(=O)(=O)Nc2ccc(C(=O)Nc3ccncc3)cc2)c1	–	?	–	20.6µM	?
COc1ccc(-n2c(=O)c3c4c(sc3n(CC(=O)NCc3ccco3)c2=O)CCC4)c(OC)c1	–	–	–	16µM	–
CCc1ccc2nc(N(Cc3cccnc3)C(=O)c3cccs3)sc2c1	·	·	–	·	·
O=C(CSc1nnc(-c2ccncc2)n1Cc1ccccc1)NC1CCCc2ccccc21 (stereo not drawn)	–	–	–	10.3µM	?
CC(NC(=O)c1ccc(CS(=O)(=O)c2ccc(Cl)cc2)o1)c1ccc2c(c1)OCCO2 (stereo not drawn)	–	–	–	10.3µM	?
CCOC(=O)c1cnc(Nc2nc3ccccc3o2)nc1CSc1ncccn1	–	–	–	–	–
COc1cc(C(C)=O)ccc1OCC(=O)Nc1cc(C)on1	–	–	–	?	–
CCOC(=O)c1ccc(N=c2sc(C(=O)OC)cc(=O)n2-c2ccc(C(=O)OCC)cc2)cc1	?	?	–	?	?
O=C(COC(=O)c1c2c(nc3ccccc13)/C(=C/c1cccc([N+](=O)[O-])c1)CCC2)NC1CCS(=O)(=O)C1 (stereo not drawn)	·	?	–	23µM	?
Cn1nc(C(C)(C)C)cc1NC(=O)C1(C)CCN1C(=O)C1(c2ccccc2)CC1 (stereo not drawn)	·	–	–	–	·
CC(OC(=O)c1ccc2c(c1)OCO2)C(=O)NC1CCCCC1C (stereo not drawn)	–	–	–	?	–
Cc1ccc(C(C2C(=O)CC(C)(C)CC2=O)C2C(=O)CC(C)(C)CC2=O)s1	–	–	–	–	18.4µM
Oc1ccc(/C=N/Nc2ccnc3cc(Cl)ccc23)c(O)c1O	?	–	–	–	–
Oc1cccc(C=Nc2cccc3ccccc23)c1O	18µM	–	–	–	18µM
CN(Cc1ccccc1)C(=O)COC(=O)c1cc(=O)c2ccccc2o1	–	?	–	–	–
Cc1[nH]n(-c2ccccc2)c(=O)c1/C=N/O	?	–	·	–	?
Cc1ccc(NC(=O)CN2C(=O)C(C)Oc3ccccc32)nc1 (stereo not drawn)	–	–	–	14.6µM	–
CC1=C/C(=N\OS(=O)(=O)c2ccccc2)C(C(C)C)=CC1=O	3.7µM	?	–	?	4.1µM
CC(C)NC(=O)c1ccc(CN2CCC(Cc3ccccc3)CC2)cc1	–	–	–	–	–
SMILES	SW480 rerep	KB-3-1 tox	PINK1 modulator	KB-V1 MDR tox	MCF10A rereplic
COc1cccc(NC(=O)N2CCN(c3nc(-c4cccc(OC)c4)cs3)CC2)c1	?	?	–	16.4µM	–
CCOC(=O)C1=C[C@@H](C(C)C)N(S(=O)(=O)c2ccc([N+](=O)[O-])cc2)[C@H]1c1ccccc1	·	12µM	–	?	·
Nc1nc(=S)[nH]c2c1C1(CCCCC1)Cc1ccccc1-2	–	?	–	23µM	–
CCOCCCNC(=S)NCCCNc1nc2c(C)c(C)ccc2cc1C#N	20.6µM	–	–	?	18.4µM
COc1cccc(CNS(=O)(=O)c2cnc(N)nc2)c1	·	·	–	·	·
Cc1cccc(N2C(=O)CS(=O)(=O)C23C(=O)N(Cc2c(F)cccc2Cl)c2ccccc23)c1 (stereo not drawn)	·	–	–	5.8µM	·
O=C(NC(=S)N1CCOCC1)c1cn(-c2ccccc2)nc1-c1ccccc1	–	–	–	5.8µM	–

High-throughput results: PubChem BioAssay, National Center for Advancing Translational Sciences (NCATS)
